# Results: PubChem BioAssay (NCI)
# The panel holds about 79,000 compounds, 15% with a hit somewhere; the sample as a whole holds those more often. Unmarked numbers belong to inactive results. Activity calls are given as the source filed them. Rule as the data show it: active = growth inhibition above about 70%; inactive = the rest.
# What was measured:
# [1] = NCI Yeast Anticancer Drug Screen. Data for the rad50 strain (AID 155);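 also: 0% = growth of vehicle-only cultures of the same strain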; conditions: S. cerevisiae rad50 strain growth inhibition, hits give high values
# Procedure, shortened: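 DNA repair mutant yeast, compound exposure, growth read-out; inhibition is taken relative to vehicle.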
# [2] = NCI Yeast Anticancer Drug Screen. Data for the mec2-1 strain (AID 157); conditions: S. cerevisiae mec2-1 strain, hits give high values
# Procedure, shortened: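 Using mec2-1 yeast: add compound, measure growth, express inhibition versus vehicle-treated cultures.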
# [3] = NCI Yeast Anticancer Drug Screen. Data for the sgs1 mgt1 strain (AID 161);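 also: 0% = growth of cultures given vehicle only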; conditions: S. cerevisiae sgs1 mgt1 strain, hits give high values
# Procedure, shortened: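 Percent growth inhibition was derived by comparing compound-exposed mutant yeast with vehicle-exposed cultures. The strain carries alterations in DNA damage repair.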
# [4] = NCI Yeast Anticancer Drug Screen. Data for the cln2 rad14 strain (AID 165);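 also: 0% = growth equal to vehicle treated cultures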; conditions: S. cerevisiae cln2 rad14 strain, hits give high values
# Procedure, shortened: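 Yeast strain cln2 rad14, bearing defects in cell cycle control and DNA repair, serves as the test system; values reflect growth inhibition compared with vehicle.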
# [5] = NCI Yeast Anticancer Drug Screen. Data for the bub3 strain (AID 167); conditions: S. cerevisiae bub3 mutant strain, hits give high values
# Procedure, shortened: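 In this screen, a yeast mutant lacking normal mitotic checkpoint function is challenged with compound. Relative growth versus vehicle gives the inhibition value.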
# [6] = NCI Yeast Anticancer Drug Screen. Data for the mlh1 rad18 strain (AID 175); conditions: S. cerevisiae mlh1 rad18 strain growth inhibition, hits give high values
# Procedure, shortened: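 Steps: expose repair-defective yeast to compound; measure growth; express inhibition against vehicle-treated controls.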
# [7] = at 5.0 µM (retest, dose inferred, filed as 0.5)
# [8] = at 50.0 µM (retest, dose inferred, filed as 5.0)
SMILES,"growth inhibition [1, 7]","growth inhibition [1, 8]",growth inhibition ([1]; at 50.0 µM),"growth inhibition [2, 7]","growth inhibition [2, 8]",growth inhibition ([2]; at 50.0 µM),"growth inhibition [3, 7]","growth inhibition [3, 8]",growth inhibition ([3]; at 50.0 µM),"growth inhibition [4, 7]","growth inhibition [4, 8]",growth inhibition ([4]; at 50.0 µM),"growth inhibition [5, 7]","growth inhibition [5, 8]",growth inhibition ([5]; at 50.0 µM),"growth inhibition [6, 7]","growth inhibition [6, 8]",growth inhibition ([6]; at 50.0 µM)
O=C1C=CC(=O)N1CCCCCCN1C(=O)C=CC1=O,19%,99% (active),99% (active),29%,100% (active),99.3% (active),32%,99% (active),98.8% (active),16%,99% (active),99.5% (active),20%,97% (active),99.5% (active),38%,99% (active),99.2% (active)
O=C1/C(=C/c2cccc(Br)c2)CCc2ccccc21,1%,26%,66.3%,8%,49%,18.4%,13%,58%,61.4%,-5%,16%,22.4%,44%,82% (active),74.6% (active),13%,64%,65.8%
COc1ccc(C2SCC(=O)N2c2ccc(-c3ccc(-n4c(-c5ccccc5)nc5ccccc5c4=O)cc3)cc2)cc1 (configuration not stated),0%,33%,21.6%,1%,28%,34.1%,7%,57%,57.4%,42%,41%,13.5%,24%,69%,70.9% (active),18%,68%,58.1%
O=C1CN(c2cccc(Cl)c2)C(=O)CN1/N=C/c1ccc[nH]1,4%,-3%,98.4% (active),7%,0%,99.2% (active),10%,0%,98.7% (active),2%,-3%,97.9% (active),1%,-3%,98.3% (active),-3%,-5%,99% (active)
Cc1cc(N(CCCCl)CCCCl)ccc1C=Nc1cccc(Cl)c1,-7%,40%,79% (active),-7%,12%,32.8%,-4%,65%,80.7% (active),3%,-2%,-21.6%,-1%,59%,61%,-10%,23%,68.2%
CC1(c2ccc(Cl)cc2)OC(=O)C(=Cc2ccc([N+](=O)[O-])s2)C(=O)O1 (configuration not stated),26%,99% (active),51.5%,15%,99% (active),40.4%,49%,99% (active),88.9% (active),44%,99% (active),52.4%,45%,99% (active),84.7% (active),18%,82% (active),92.9% (active)
O=C(COc1ccc2ccccc2c1)NC1c2ccccc2Oc2ccccc21,77% (active),93% (active),74.2% (active),91% (active),97% (active),17.4%,95% (active),97% (active),69.3%,98% (active),94% (active),12%,92% (active),96% (active),15.6%,82% (active),96% (active),63%
CC(C)=CCC/C(C)=C/COC(=O)Nc1ccccc1,-7%,-5%,15.7%,-13%,-7%,18.7%,-2%,17%,62.3%,-40%,-5%,61%,-2%,-1%,52.8%,-13%,-11%,10.9%
O=c1cccc(C2CCc3cc(O)ccc3C2)[nH]1 (configuration not stated),-5%,3%,-2.85%,3%,1%,3.35%,-3%,4%,-5.05%,1%,-18%,22.6%,-3%,-11%,-11.3%,-6%,5%,13.2%
